Bioassay records as filed in PubChem BioAssay.
Only some compounds are listed: those with a hit (about 2.3% of all), similar ones and a draw of the others.
Bcl-xL primary = inhibitors of human Bcl-xL; Q07817; GST-Bcl-xL / FITC-Bim BH3 peptide fluorescence polarization; inhibition, % at 10.9 µM; hit rate 0.7% among 320,000; AID 2129;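 active = inhibition above the mean of all tested compounds plus 3 SD, cutoff set per campaign, cut at about 30% in these data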;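 also: 0% = DMSO wells and 100% = unlabeled Bim-BH3 peptide competitor; inhibitors lower millipolarization by displacing the labeled peptide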
Target sequence (Q07817 whole entry, looked up): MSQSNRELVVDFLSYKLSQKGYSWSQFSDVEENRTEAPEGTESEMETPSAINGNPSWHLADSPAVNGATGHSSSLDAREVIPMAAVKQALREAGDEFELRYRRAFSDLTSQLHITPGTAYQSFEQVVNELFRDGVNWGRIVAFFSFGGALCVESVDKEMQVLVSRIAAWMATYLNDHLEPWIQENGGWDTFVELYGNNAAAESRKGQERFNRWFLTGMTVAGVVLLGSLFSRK
Mcl1-Bid inh = Mcl-1/Bid interaction inhibition. TR-FRET Mcl-1/Bid-Dy647 peptide binding, 1536-well. inhibition, % at 21.7 µM. hit rate 0.97% among 220,000. AID 1021;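 active = compounds that cut the binding signal by more than half at the single screening dose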;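 also: His-tagged Mcl-1 with europium anti-His antibody binding Bid BH3 peptide; 0% = Mcl-1 plus peptide wells and 100% = peptide-only wells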
Target sequence (Q07820 whole entry, looked up): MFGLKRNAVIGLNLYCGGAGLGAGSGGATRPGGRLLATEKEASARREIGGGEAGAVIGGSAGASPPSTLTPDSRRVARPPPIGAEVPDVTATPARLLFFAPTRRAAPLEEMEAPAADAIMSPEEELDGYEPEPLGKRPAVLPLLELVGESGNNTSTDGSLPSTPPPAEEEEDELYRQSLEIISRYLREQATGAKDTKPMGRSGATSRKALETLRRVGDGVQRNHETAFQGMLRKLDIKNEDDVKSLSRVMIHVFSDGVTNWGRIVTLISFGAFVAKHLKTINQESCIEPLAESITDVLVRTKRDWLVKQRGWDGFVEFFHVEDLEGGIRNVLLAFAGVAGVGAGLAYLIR
MCL1-BIM inh = disrupts human MCL1 binding to BIM-BH3 peptide. inhibition, % at 10.9 µM. AID 2057. Q07820. hit rate 0.68% among 320,000. GST-MCL1 / FITC-Bim-BH3 fluorescence polarization;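 active = inhibition above the mean inhibition of all tested compounds plus 3 SD, set per campaign, cut at about 40% in these data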;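 also: 0% = DMSO wells and 100% = unlabeled Bim-BH3 peptide control; higher means more loss of mP so more displacement of Bim peptide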
GLD-1 TGE inh = GLD-1-TGE RNA interaction inhibition (C. elegans); Q17339; inhibition, % at 5.96 µM; purified GLD-1 + fluorescein TGE RNA, fluorescence polarization; hit rate 0.44% among 320,000;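 active = percent inhibition above a per-plate cutoff, the plate mean of test compounds plus 3 SD, cut at about 30% in these data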;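 also: 0% = DMSO wells with GLD-1 and probe and 100% = wells lacking GLD-1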
Mcl1 Noxa PPI = Mcl-1/Noxa interaction inhibition | Q07820 | TR-FRET Mcl-1/Noxa peptide binding, 2 h | inhibition, % at 21.7 µM | hit rate 1.5% among 220,000;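 active = compounds that cut the protein-peptide binding signal by more than 50% relative to plate controls in a single-dose test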;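 also: His-tagged Mcl-1 with rhodamine Noxa BH3 peptide and terbium anti-His antibody; 0% = Mcl-1 plus Noxa peptide wells and 100% = peptide-only wells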
Mcl-1 Bim block = human Bim-Mcl-1 interaction inhibition; Bead-based flow cytometry, Bim peptide-Mcl-1 binding; inhibition, % at 10 µM; hit rate 0.1% among 190,000; in the data active = inhibition above about 40%;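 also: 0% = no compound tracer wells and 100% = peptide blocker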
Numbers without * were called inactive; · = not tested or not shown; ! = not active in a repeat.

SMILES	Bcl-xL primary	Mcl1-Bid inh	MCL1-BIM inh	GLD-1 TGE inh	Mcl1 Noxa PPI	Mcl-1 Bim block
COc1ccc(N2C(=O)/C(=C/c3cccs3)C(=O)NC2=S)cc1	4	44	5	-6	62*	·
CN(C)c1ccc(NC(=O)CN2C(=O)CN=C(c3ccccc3)c3cc(Cl)ccc32)cc1	3	2	-5	4	78*	-3
COC(=O)C1=C(c2ccc(OC)c(OC)c2)C[C@@H]2CC[C@H]1N2C(=O)NC1CCCCC1	-9	·	-4	-1	·	·
CC(C)CNC(=O)c1c(N)n(Cc2ccco2)c2nc3ccccc3nc12	16	33	23	22	87*	1
Cc1cccc(-n2c(-c3cccs3)nc3ccccc3c2=O)c1	2	58*	4	0	46	-1
CC(C)c1ccc(N2C(=O)NC(=O)/C(=C/c3cnc(-c4ccccc4)nc3)C2=O)cc1	-2	-8	2	-8	61*	-4
COC(=O)C1C2c3ccccc3OC1(C)N=c1s/c(=C/c3cnn(C)c3C)c(=O)n12 (stereo not given)	4	-8	-3	1	9	64*
CN(C=O)CP(=O)(O)CN(C)C=O	7	60*	2	5	6	-2
CN(C)CCN(C(=O)COc1ccc(Cl)cc1)c1nc2cc3c(cc2s1)OCO3	2	·	7	-2	·	·
Cc1c(CCN)ccc2c1[nH]c1ccccc12	6	-13	8	0	24	·
CC(C)C[C@H]1C(=O)N2CCCC2[C@]2(O)O[C@](NC(=O)[C@@H]3C=C4c5cccc6[nH]cc(c56)CC4N(C)C3)(C(C)C)C(=O)N12 (stereo not given in full)	152*	-6	194*	117*	17	1
O=C(O)CCn1cc(C=C2C(=O)NC(=S)NC2=O)c(-c2ccccc2)n1	4	-52	-10	5	62*	2
CC(=O)O[C@H]1[C@H]2O[C@]23[C@@H]2CC[C@]4(O)C[C@@H](O)CC[C@]4(C)C2CC[C@]3(C)[C@H]1c1ccc(=O)oc1 (stereo not given in full)	5	·	7	-2	·	·
Cc1ccc(S(=O)(=O)N[C@@H](CCCCN)C(=O)CCl)cc1	32*	·	28	16	·	·
COC(=O)C1=C(c2cccc(C#N)c2)C[C@@H]2CC[C@H]1N2C(=O)N1CCC(C)CC1	5	·	3	-3	·	·
Cc1ccc(N2C(=O)NC(=O)/C(=C/c3cnc(-c4ccccc4)nc3)C2=O)cc1C	-9	20	-10	-27	75*	-1
COC(=O)C1=C(c2ccc(-c3ccccc3)c(F)c2)C[C@@H]2CC[C@H]1N2C(=O)NC1Cc2ccccc2C1	5	·	5	1	·	·
N=C1c2ccccc2CN1NC(=O)c1ccc(F)cc1	1	-9	3	-6	-20	0
NC(C(=O)O)c1cc(=O)[nH]o1 (stereo not given)	1	·	-2	-1	·	·
CC(Cc1ccccc1)NCC(=O)Nc1cc(N(C)C)nc2ccccc12 (stereo not given)	1	72*	7	7	29	·
CCN1C(=O)/C(=C/c2ccc3c(c2)CCN3CCCCl)C(=O)NC1=S	15	-73	26	3	81*	-2
O=C1c2ccccc2C(=O)N1Cc1nc2ccccc2c(=O)n1-c1cccnc1	-3	73*	0	5	40	-1
CCCNC(=O)c1c(N)n(Cc2ccc3c(c2)OCO3)c2nc3ccccc3nc12	7	-22	12	11	56*	1
CSc1ncc(/C=C2/C(=O)NC(=O)N(c3ccc(C(C)C)cc3)C2=O)cn1	6	-31	4	-3	39	-2
CC(C)(C)C(O)C(Oc1ccc(Cl)cc1)n1cncn1 (stereo not given)	0	76*	8	1	2	-2
SMILES	Bcl-xL primary	Mcl1-Bid inh	MCL1-BIM inh	GLD-1 TGE inh	Mcl1 Noxa PPI	Mcl-1 Bim block
O=C(O)CP(=O)(O)c1ccc(Cl)cc1	5	-2	-9	9	4	0
Cc1ccc(-c2nc3ccccc3c(=O)n2-c2cccc(O)c2)cc1	31*	-16	24	6	22	-1
CCN1CCN(C(=O)COc2ccc3oc4c(c3c2)CCCC4)CC1	·	·	·	5	·	·
CN1CCC(N(C)c2nc(-c3ccccc3)nc3ccccc23)CC1	4	5	2	8	52*	0
COc1ccc(N2C(=O)/C(=C/C=C/c3ccccc3[N+](=O)[O-])C(=O)NC2=S)cc1	·	83*	·	·	89*	-1
BrCC(Br)(Br)Br	4	·	-1	-2	·	·
CC(C)N1CCN(c2ccc(O)cc2)CC1	25	-67	23	5	54*	-6
COc1ccc(C(=O)N2CCC3(CC2)OCCO3)cc1	1	·	1	10	·	·
Cc1cc(O)c2c(c1)C(=O)C13C(=C2O)C(=O)[C@H]2[C@@H](O)[C@@H]1[C@H]1[C@H](O)[C@@H]3C(=O)C3=C(O)c4c(O)cc(C)cc4C(=O)C312 (stereo not given in full)	3	·	10	5	·	·
Cc1ccc(/C=C2\C(=O)NC(=S)N(c3ccccc3F)C2=O)s1	11	19	26	1	93*	0
CN1C[C@H](CO)C[C@@H]2c3cccc4[nH]cc(c34)C[C@H]21	20	·	17	22	·	·
CCCCOc1ccc(CC2C(=O)N(C)C(=O)N(C)C2=O)cc1	-5	72*	-8	1	26	-2
O=P(O)(O)C#Cc1ccccc1	·	96*	·	·	12	-4
COc1cc2c(cc1OC)C1[C@H]3C(=CC[C@H]1OC2O)CCN3C (stereo not given in full)	·	·	·	-13	·	·
CCC(C)n1c(O)c(C=Nc2cccc(C(F)(F)F)c2)c(=O)[nH]c1=S (stereo not given)	-9	-30	-9	-9	-2	-5
O=c1c2ccccc2nc(-c2cccs2)n1-c1ccccc1	6	-30	2	6	4	-5
O=C1NC(=S)NC(=O)C1=Cc1cccn1-c1ccc(O)cc1	·	-38	·	·	76*	0
Nc1c(C(=O)NCc2ccco2)c2nc3ccccc3nc2n1Cc1ccccc1	-5	4	-8	-2	34	3
CCSC(=O)N1CCCCCC1	12	·	3	-7	·	·
COc1ccc(/C=C2/C(=O)NC(=O)N(c3ccccc3)C2=O)cc1CN1C(=O)c2ccccc2C1=O	-5	-149	-11	-4	-12	·
COc1ccc(/C=C2/C(=O)NC(=S)N(C3CC3)C2=O)cc1CN1C(=O)c2ccccc2C1=O	14	46	36	6	95*	6
ClC1=C(Cl)C2(Cl)C3C(Cl)C=CC3C1(Cl)C2(Cl)Cl (stereo not given)	2	·	4	3	·	·
COc1ccc(N2C(=O)/C(=C/c3ccc(N(C)C)o3)C(=O)NC2=S)cc1	-102	·	-158	-206	·	·
COc1ccc(C(=O)O/N=C(/C(N)=O)P(=O)(OC(C)C)OC(C)C)cc1	-3	-8	-6	3	-11	·
O=C1NC(=O)N(Cc2ccccc2)C(=O)/C1=C/c1cnc(-c2ccccc2)nc1	-9	-17	0	-13	51*	-3
COc1ccc(N2C(=O)/C(=C/c3cc(C)n(-c4ccc(C)cn4)c3C)C(=O)NC2=S)c(OC)c1	15	-26	5	0	15	16
